These results are taken from PubChem BioAssay (NCATS).

Records with an inconclusive call do not appear. The source made the active and inactive calls. Unless noted, calls come from the whole dose curve; as a rule, active = well fitted curve in the direction sought with a large enough effect; inconclusive = small, poorly fitted or top-dose-only effect, or another doubt; inactive = no such curve, though single readings can be large; an effect the other way counts as inactive or inconclusive.

Assay [1] can be described thus: AP1 Signaling Pathway (AID 357; active = well fitted curve in either direction with a large enough effect, not every such curve was filed as active;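 note: ME-180 reporter cells stimulated with EGF at its EC50 level; % is set by controls: 0 for no effect and ±100 for the full control effect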). The note with it: ME-180 AP-1-bla reporter, EGF-induced, beta-lactamase ratio, 5 h; at 7.69 µM (top of the series) unless noted. An outline of the steps:
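Cells are seeded overnight, exposed to compound titrations and an EC50 level of EGF for 5 hours at 37 °C, then loaded with CCF4 dye for 2.5 hours. Beta-lactamase activity under the AP-1 element is read as a blue/green ratio.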

In assay [2] the target is Cytochrome P450 1A2 (Homo sapiens) (UniProt P05177). The assay can be described thus: p450-cyp1a2 (AID 410; calls by dose curve; note: potency is the fitted concentration of half-maximal effect). An outline of the steps:
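Luminescent demethylation readout: Luciferin-ME (100uM, equal to Km) turned over by 20nM CYP1A2 for 60 min at room temperature after NADPH regeneration addition, following 10 min compound preincubation. Normalization used 57 uM furafylline as full inhibition.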

Assay [3] can be described thus: NFAT Signaling Pathway (AID 444; active = well fitted curve in either direction with a large enough effect, not every such curve was filed as active;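 note: carbachol stimulus at about its EC50 of 1 µM final; % is set by controls: 0 for no effect and ±100 for the full control effect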). Conditions: Jurkat NFAT-bla M1, carbachol, beta-lactamase ratio, 5 h; at 7.69 µM (top of the series) unless noted. An outline of the steps: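 Read-out: CCF4 FRET ratio (460 nm/530 nm) after 1 h RT dye loading, used for %activity and AC50 from titration series. Cells: Jurkat NFAT-β-lactamase/M1 line, treated with compound plus 1 uM carbachol for 5 h, 37 °C.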

Assay [4] is described as follows: Stat Signaling Pathway (AID 446; active = well fitted curve in either direction with a large enough effect, not every such curve was filed as active;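 note: ME-180 cervical cancer cells given 40 pM IL-6 alongside compound; SIE-controlled beta-lactamase reporter measured as 460/530 nm FRET emission ratio; % is set by controls: 0 for no effect and ±100 for the full control effect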). Conditions: ME-180 (cervical carcinoma) SIE beta-lactamase reporter, IL-6 stimulated, 5 h; at 7.69 µM (top of the series) unless noted. An outline of the steps:
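FRET read-out (405 nm excitation, 460/530 nm emission) of a beta-lactamase reporter under a STAT-inducible element in ME-180 cervical carcinoma cells. Cells with compound receive 40 pM IL-6 for 5 h. Values are normalised to AC90 stimulation and AC90 JAK-inhibitor controls.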

Assay [5] has as its target Glucocorticoid receptor (Homo sapiens) (UniProt P04150). The assay can be described thus: GR-GFP Redistribution (AID 450;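 active = compounds whose dose series gives a full or clear partial fitted curve of increased nuclear translocation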; note: potency is the fitted concentration of half-maximal effect). Conditions: U2OS GR-GFP nuclear translocation, laser cytometry, 2 h.
For assay [6] the target is unchanged. Briefly: GR-EFC Redistribution (AID 451; calls by dose curve; note: potency is the fitted concentration of half-maximal effect). Conditions: CHO-K1 GR-EFC translocation, beta-gal luminescence, 2 h. An outline of the steps:
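Translocation of GR-ED fusion to nuclear EA restores b-gal, read by luminescence after 1 h room-temperature detection. Engineered CHO-K1 biosensor cells, 1,000/well, exposed 2 h at 37 C to titrations up to 46 uM final.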

Assay [7] addresses Mitogen-activated protein kinase 10 (Mus musculus) (UniProt Q61831). Briefly: JNK3 AlphaScreen Assay (AID 530; active = well fitted curve in either direction with a large enough effect, not every such curve was filed as active;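 note: kinase came from lysate of stimulated human HepG2 cells; signal reports phosphorylation of biotinylated GST-cJun 1-79 at Ser73 with 10 µM ATP; % is set by controls: 0 for no effect and ±100 for the full control effect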). An outline of the steps:
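qHTS titrations with 15 min compound pre-incubation before adding ATP (10 uM final). Read-out: AlphaScreen of Ser73-phosphorylated biotin-GST-cJun using HepG2 lysate JNK3 activated by IL-1β and TNFα.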
A general note: In Alpha technology, singlet oxygen from a donor bead excites a nearby acceptor bead.

For assay [8], the target named is 3',5'-cyclic-AMP phosphodiesterase 4B (Homo sapiens) (UniProt Q07343). Briefly: qHTS Assay for Inhibitors of PDE-IV (AID 607; active = well fitted activation curve with a large enough effect in the main read-out, with a control signal flat, not every such curve was filed as active; note: % of control where 0% means no effect). The procedure, abridged: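 Cell-based read-out of cAMP via a modified cyclic nucleotide-gated channel and membrane potential dye (535/590 nm) in HEK293 cells expressing PDE4 endogenously. Compounds tested up to 22.9 uM final; 100 uM RO 20-1724 reference.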
In general terms: Quantitative high-throughput screening tests each substance at several concentrations.

For assay [9], the target named is Cytochrome P450 3A4 (Homo sapiens) (UniProt P08684). The assay can be described thus: qHTS Assay for Inhibitors and Substrates of Cytochrome P450 3A4 (AID 884). Note: nearly all actives have a fitted effect of over 50% in size. Note: potency is the fitted concentration of half-maximal effect. An outline of the steps: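 Luminescent readout of luciferin produced by CYP3A4 (20 nM) dealkylation of Luciferin-PPXE, 25 uM (its KM). NADPH-driven reaction ran 60 min at RT after 10 min compound preincubation; data scaled to 57 uM ketoconazole as 100% inhibition.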

Assay [10] shares this target. Briefly: qHTS Assay for Activators of Cytochrome P450 3A4 (AID 885). Note: nearly all actives have a fitted effect of over 65% in size. The procedure, abridged:
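Luminescent readout of luciferin formed from 25 uM Luciferin-PPXE (KM level) by 20 nM CYP3A4 in 200 mM KPO4, with 60 min NADPH-driven reaction at room temperature after 10 min compound exposure. Ketoconazole (57 uM) defined 100% inhibition.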

Assay [11] is described as follows: Confirmation and Secondary Assay for Modulators of Hemoglobin Beta Chain Splicing at IVS2 705 locus (AID 930).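 Note: HeLa cells stably expressing the EGFP-705 splicing reporter; GFP fluorescence per well restored by corrected splicing of the IVS2-705 intron in EGFP; % of control where 0% means no effect.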 An outline of the steps:
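Read-out: total peak GFP fluorescence per well (488 nm excitation, 500-520 nm emission) by laser-scanning cytometry. Cells: HeLa EGFP-705 splicing reporter, 2 days compound exposure in Optimem/2% FCS.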

Assay [12] is described as follows: qHTS Assay for Lipid Storage Modulators (AID 1519; calls by dose curve). The note with it: Drosophila S3 cells, BODIPY lipid droplet/cell ratio, laser cytometry, cells loaded with oleic acid; for activity change, negative = inhibition: at 57.5 µM (top of the series). The procedure, abridged:
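Cells seeded at 5,000 per well were treated with compounds over a concentration series and loaded with oleic acid (400 uM, as added). Lipid droplet fluorescence (488 nm excitation, 500-530 nm channel) was read by laser-scanning cytometry and normalized to 20 uM Triacsin C.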

The target in assay [13] is Ubiquitin carboxyl-terminal hydrolase 1 (Homo sapiens) (UniProt O94782). Briefly: Inhibitors of USP1/UAF1: Pilot qHTS (AID 504865).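 Note: rhodamine fluorescence freed from ubiquitin-rhodamine substrate followed over time; top concentration of the series differs between compounds; % is set by controls: 0 for no effect and ±100 for the full control effect; nearly all actives have a fitted effect of over 35% in size.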 The procedure, abridged: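 1nM USP1/UAF1 + cpd, 15 min RT; start w/ Ub-Rho 150nM final; kinetic FL 480/540 nm, 6 reads q60 s. Buffer 50mM HEPES pH 7.8, 0.5mM EDTA, 1mM TCEP, 0.01% Tween-20, 0.1 mg/ml BSA.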
Assay [14] is described as follows: Primary qHTS for small molecule stabilizers of the endoplasmic reticulum resident proteome: Secreted ER Calcium Modulated Protein (SERCaMP) assay (AID 1508630). Note: % is set by controls: 0 for no effect and ±100 for the full control effect. The procedure, abridged:
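The SH-SY5Y reporter protocol was run at 3 concentrations up to 38.3 uM (primary) or 11 concentrations (follow-up): 16 h compound, 100 nM thapsigargin for 4 h, then extracellular luciferase luminescence.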

Assay [15] has as its target Lysosomal acid glucosylceramidase (Homo sapiens) (UniProt P04062). Briefly: Glucocerebrosidase-p2 (AID 348; in the data active = potency below about 10 µM; note: potency is the fitted concentration of half-maximal effect). The note with it: purified GBA, blue fluorogenic substrate, 40 min. The procedure, abridged: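 Normal human glucocerebrosidase (0.2 nM) with blue fluorogenic substrate (80 uM final) in citrate/phosphate pH 5.9 with 10mM sodium taurocholate, 0.01% tween-20; 40 min RT, NaOH/glycine stop; fluorescence Ex 365/Em 440; AC50 from a titration from 0.6 nM upwards.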

The mark [16] stands for this setting: measured here: cell count channel max response.
[17] abbreviates: measured here: lipid channel max response.

Chain of Glucocorticoid receptor (Homo sapiens) (P04150 whole entry, looked up): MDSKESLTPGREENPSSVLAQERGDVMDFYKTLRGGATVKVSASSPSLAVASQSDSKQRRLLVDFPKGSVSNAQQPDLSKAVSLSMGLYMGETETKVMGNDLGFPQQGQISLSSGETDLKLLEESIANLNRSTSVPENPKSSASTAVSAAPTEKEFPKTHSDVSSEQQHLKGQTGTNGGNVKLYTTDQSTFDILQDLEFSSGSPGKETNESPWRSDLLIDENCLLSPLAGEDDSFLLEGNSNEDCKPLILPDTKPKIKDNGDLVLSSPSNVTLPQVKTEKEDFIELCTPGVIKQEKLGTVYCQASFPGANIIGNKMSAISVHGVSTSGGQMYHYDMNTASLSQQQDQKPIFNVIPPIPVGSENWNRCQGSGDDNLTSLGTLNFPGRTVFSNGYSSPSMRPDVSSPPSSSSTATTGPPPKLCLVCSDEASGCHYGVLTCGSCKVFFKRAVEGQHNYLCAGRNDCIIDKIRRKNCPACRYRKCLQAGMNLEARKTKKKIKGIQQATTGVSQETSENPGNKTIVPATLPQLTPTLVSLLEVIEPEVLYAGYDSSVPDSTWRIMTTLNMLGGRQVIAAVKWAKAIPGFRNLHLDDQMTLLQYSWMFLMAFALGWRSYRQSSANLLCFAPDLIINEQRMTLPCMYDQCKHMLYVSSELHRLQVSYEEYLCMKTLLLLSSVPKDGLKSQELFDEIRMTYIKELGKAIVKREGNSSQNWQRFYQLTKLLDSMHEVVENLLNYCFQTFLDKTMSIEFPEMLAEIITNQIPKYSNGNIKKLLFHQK
Chain of 3',5'-cyclic-AMP phosphodiesterase 4B (Homo sapiens) (Q07343 whole entry, looked up): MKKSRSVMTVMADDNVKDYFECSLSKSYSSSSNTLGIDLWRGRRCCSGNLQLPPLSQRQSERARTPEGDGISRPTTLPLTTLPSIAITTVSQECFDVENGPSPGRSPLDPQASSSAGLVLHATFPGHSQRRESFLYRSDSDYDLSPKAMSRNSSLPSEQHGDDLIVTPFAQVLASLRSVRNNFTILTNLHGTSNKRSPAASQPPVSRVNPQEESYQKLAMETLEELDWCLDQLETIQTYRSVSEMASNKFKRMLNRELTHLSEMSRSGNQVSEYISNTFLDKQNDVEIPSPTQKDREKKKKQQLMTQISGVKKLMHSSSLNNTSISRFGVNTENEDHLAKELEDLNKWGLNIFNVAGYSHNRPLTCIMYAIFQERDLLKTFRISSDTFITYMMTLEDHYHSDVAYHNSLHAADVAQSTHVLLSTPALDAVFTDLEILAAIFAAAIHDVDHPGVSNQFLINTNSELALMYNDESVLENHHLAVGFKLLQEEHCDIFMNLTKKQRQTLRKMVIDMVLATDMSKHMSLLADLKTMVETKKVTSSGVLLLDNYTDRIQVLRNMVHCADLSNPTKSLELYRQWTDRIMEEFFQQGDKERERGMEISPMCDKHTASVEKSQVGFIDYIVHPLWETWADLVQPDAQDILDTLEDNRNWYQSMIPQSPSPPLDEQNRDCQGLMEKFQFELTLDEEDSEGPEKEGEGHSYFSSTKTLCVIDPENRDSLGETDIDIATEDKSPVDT
Chain of Cytochrome P450 1A2 (Homo sapiens) (P05177 whole entry, looked up): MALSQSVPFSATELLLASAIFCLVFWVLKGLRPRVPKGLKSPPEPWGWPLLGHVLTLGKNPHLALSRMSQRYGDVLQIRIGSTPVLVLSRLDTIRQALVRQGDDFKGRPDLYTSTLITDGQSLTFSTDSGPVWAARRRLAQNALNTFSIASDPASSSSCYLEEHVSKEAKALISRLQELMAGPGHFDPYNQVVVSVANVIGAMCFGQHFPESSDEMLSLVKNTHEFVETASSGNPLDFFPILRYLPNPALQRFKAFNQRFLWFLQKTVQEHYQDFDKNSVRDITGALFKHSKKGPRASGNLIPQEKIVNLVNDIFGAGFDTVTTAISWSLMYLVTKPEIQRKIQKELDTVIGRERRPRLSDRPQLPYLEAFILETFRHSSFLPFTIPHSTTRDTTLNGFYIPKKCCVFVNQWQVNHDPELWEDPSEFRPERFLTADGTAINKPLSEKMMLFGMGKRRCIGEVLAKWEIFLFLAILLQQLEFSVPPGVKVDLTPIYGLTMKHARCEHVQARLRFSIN
Chain of Cytochrome P450 3A4 (Homo sapiens) (P08684 whole entry, looked up): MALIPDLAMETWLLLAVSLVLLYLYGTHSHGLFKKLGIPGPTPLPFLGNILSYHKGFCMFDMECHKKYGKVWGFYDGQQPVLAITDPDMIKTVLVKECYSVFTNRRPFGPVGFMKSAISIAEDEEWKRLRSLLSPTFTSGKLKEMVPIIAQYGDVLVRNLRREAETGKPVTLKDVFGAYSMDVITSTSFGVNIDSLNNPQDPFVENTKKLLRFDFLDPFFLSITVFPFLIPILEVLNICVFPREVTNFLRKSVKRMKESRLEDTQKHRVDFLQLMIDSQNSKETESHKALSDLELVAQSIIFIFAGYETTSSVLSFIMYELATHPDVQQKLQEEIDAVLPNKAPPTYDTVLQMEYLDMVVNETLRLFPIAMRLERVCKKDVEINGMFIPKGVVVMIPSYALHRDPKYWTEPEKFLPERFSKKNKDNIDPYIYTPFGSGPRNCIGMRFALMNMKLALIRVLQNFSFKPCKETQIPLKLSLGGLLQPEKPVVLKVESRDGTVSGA
Chain of Ubiquitin carboxyl-terminal hydrolase 1 (Homo sapiens) (O94782 whole entry, looked up): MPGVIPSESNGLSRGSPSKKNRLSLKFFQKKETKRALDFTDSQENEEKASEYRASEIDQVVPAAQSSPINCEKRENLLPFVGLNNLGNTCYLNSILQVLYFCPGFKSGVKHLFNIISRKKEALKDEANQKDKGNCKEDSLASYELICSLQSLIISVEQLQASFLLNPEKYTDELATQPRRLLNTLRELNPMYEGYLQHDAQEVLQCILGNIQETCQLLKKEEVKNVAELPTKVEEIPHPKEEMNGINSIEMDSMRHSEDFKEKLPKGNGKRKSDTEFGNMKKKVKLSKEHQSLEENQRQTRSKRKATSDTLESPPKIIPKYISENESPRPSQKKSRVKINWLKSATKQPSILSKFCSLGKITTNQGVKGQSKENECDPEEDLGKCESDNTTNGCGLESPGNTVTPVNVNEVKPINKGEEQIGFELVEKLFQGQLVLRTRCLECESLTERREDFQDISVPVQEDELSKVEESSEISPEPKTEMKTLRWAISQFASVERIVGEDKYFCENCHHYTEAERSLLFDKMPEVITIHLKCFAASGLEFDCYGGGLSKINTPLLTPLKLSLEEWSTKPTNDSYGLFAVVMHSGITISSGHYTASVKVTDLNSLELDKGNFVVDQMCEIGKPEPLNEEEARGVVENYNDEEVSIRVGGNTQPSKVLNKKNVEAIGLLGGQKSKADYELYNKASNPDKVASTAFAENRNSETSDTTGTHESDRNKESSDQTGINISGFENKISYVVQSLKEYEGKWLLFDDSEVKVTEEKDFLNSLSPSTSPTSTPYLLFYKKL
Chain of Lysosomal acid glucosylceramidase (Homo sapiens) (P04062 whole entry, looked up): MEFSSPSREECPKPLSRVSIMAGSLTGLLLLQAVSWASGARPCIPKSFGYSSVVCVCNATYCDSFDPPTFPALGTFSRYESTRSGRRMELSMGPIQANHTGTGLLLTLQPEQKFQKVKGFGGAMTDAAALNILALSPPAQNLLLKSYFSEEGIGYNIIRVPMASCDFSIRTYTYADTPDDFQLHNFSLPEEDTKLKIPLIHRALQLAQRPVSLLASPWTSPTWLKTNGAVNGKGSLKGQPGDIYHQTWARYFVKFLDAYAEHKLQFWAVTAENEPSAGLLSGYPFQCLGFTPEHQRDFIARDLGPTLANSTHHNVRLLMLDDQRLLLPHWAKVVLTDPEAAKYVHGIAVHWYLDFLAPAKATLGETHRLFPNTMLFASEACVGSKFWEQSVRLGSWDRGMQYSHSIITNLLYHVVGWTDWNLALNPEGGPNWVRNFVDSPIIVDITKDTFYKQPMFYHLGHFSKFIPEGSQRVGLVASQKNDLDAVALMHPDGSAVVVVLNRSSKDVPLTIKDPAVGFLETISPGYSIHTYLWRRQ

For `c1nc(NCCN2CCOCC2)c2cc(-c3ccc4c(c3)OCO4)ccc2n1`, the values for the activity change, negative = inhibition in assay [1], in [3] and in assay [12] were -13.5% (inactive), 1.02% (inactive) and 10.6% (inactive), respectively. For the same compound, the Potency in assay [2] is 2.51 µM (active); in assay [5] it was > 46 µM (inactive); in assay [6], > 46 µM (inactive); in assay [9] it was 5.01 µM (active). Also, the activity, negative = inhibition in assay [4] is -4.03% (inactive). For the same compound, the Potency result in assay [7], in assay [8], in [10] and in assay [13] was “inactive” in each case. Further, the compound was called inactive in assay [11] and in assay [14]. The results for the max response in [12] (setting [16]) and in [12] (setting [17]) were 2.73% and 12.8%, respectively.
On to `O=C(c1cccc(F)c1)N1CCC2(CC1)CCN(c1ccncc1)CC2`, for which the Potency in assay [15] was > 11.4 µM (inactive); in [6], > 46 µM (inactive). The activity, negative = inhibition in assay [4] was 24% (inactive). Moreover, the Potency result in [7] and in [9] was “inactive” each time. Also, the activity change, negative = inhibition in [12] is -0.521% (inactive). For the same compound, the max response in assay [12] (setting [16]) is -17.2%; in assay [12] (setting [17]), -16.4%. The result in assay [14] was inactive.
For `COc1ccc2[nH]cc(CCNc3ccnc(-c4cccc(NS(C)(=O)=O)c4)n3)c2c1`, the activity change, negative = inhibition in assay [1] is -8.22% (inactive); in assay [12], 8.87% (inactive). Also, the Potency in [2] was 1.58 µM (active); in assay [5], > 46 µM (inactive); in assay [6], > 46 µM (inactive). For the same compound, the activity, negative = inhibition in [4] was -27.4% (inactive). The Potency result in assay [7], in [8], in [10] and in [13] was “inactive” in each case. Besides, the result in [11] and in assay [14] was inactive. Further, the max response was -1.88% in assay [12] (setting [16]) and 5.22% in assay [12] (setting [17]).
On to `CC(C)NC(=O)N1CC[C@@]2(CCCN(S(=O)(=O)c3ccccc3)C2)C1`, for which the Potency in assay [15] was > 11.4 µM (inactive); in assay [6], > 46 µM (inactive). Moreover, the figures for the activity change, negative = inhibition in assay [3] and in assay [12] were 18.4% (inactive) and 3.83% (inactive), respectively. Further, the activity, negative = inhibition in [4] was 1.4% (inactive). In addition, the Potency entry in [7], in assay [8] and in [10] was “inactive” each time. The max response in [12] (setting [16]) is -9.01%; in assay [12] (setting [17]) it was -4.67%. Also, in [14], the result was inactive.
Consider `CS(=O)(=O)Nc1cccc(-c2nc(NCCN3CCOCC3)c3ccccc3n2)c1`, for which the results for the activity change, negative = inhibition in assay [1] and in assay [12] were -21.3% (inactive) and 9.69% (inactive), respectively. Moreover, the Potency in [2] was 25.1 µM (active); in [5], > 46 µM (inactive); in assay [6] it was > 46 µM (inactive). Moreover, the activity, negative = inhibition in assay [4] is -7.39% (inactive). For the same compound, the Potency result in [7], in [8] and in [10] was “inactive” throughout. Further, the compound was called inactive in assay [11] and in assay [14]. The max response in assay [12] (setting [16]) was -5.53%; in assay [12] (setting [17]), 2.51%.
For `CC(=O)NCCNc1ncncc1-c1ccccc1C(F)(F)F`, the activity change, negative = inhibition in [1] was 1.26% (inactive); in [12] it was -1.77% (inactive). For the same compound, the Potency entry in [2], in assay [7], in assay [8], in [10] and in [13] was “inactive” throughout. Moreover, the activity, negative = inhibition in assay [4] is 6.6% (inactive). Moreover, the Potency in assay [5] and in assay [6] was > 46 µM (inactive) in each case. Further, the result in [11] and in [14] was inactive. Besides, the max response in [12] (setting [16]) was -7.27%; in assay [12] (setting [17]), -8.94%.
